Hits are enriched below; roughly 19% of the tested compounds scored in any of these assays.
Giardia kill – Giardia lamblia killing; Giardia lamblia trophozoite viability; actives 0.15% (n = 340,000); activity change, % at 7.66 µM, hits read low; in the data active = activity change below about -80%; inconclusive = between about -30% and that limit;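 also: parasites exposed to compound for two days anaerobically before the ATP read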
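ATP-content bioluminescence gauges trophozoite survival. Cells (100/well) receive compound and incubate anaerobically for 48 hrs at 37 deg C; detection reagent follows for 15-30 min at room temperature.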
ELG1 DNA repair – blocks ELG1-dependent DNA repair in HEK293T cells; HEK293T ELG1-luciferase reporter, luminescence, 16 h; DNA damage induced by 5-fluorouridine; Potency, µM (doses to about 46.1 µM), without a hit: at the top dose activity change, negative = inhibition, most hits filed as inhibitors; actives 2.3% (n = 330,000); AID 504467; also: potency is read from the fitted curve at half-maximal effect; nearly all actives have a fitted effect of over 55% in size
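Overnight (16 hr) co-exposure of 2,000 cells/well to 5-fluorouridine and compound at 37 °C preceded detection. Luciferase was quantified via ONE-Glo luminescence; loss of signal denotes inhibition.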
DT40 TDP1 no CPT – qHTS for Inhibitors of human tyrosyl-DNA phosphodiesterase 1 (TDP1): qHTS in cells in absence of CPT; DT40 Tdp1-/- hTDP1 cells, no CPT, ATP luminescence, 48 h; Potency, µM (highest dose often 46.2 µM), without a hit: top-dose activity change, negative = growth inhibition, most hits filed as inhibitors; actives 15% (n = 420,000); AID 686978, 2013; also: potency is read from the fitted curve at half-maximal effect; nearly all actives have a fitted effect of over 55% in size
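Stably hTDP1-transfected Tdp1-null chicken DT40 cells were treated with library compounds minus camptothecin and grown for at least 48 hr at 37 °C, after which cellular ATP was quantified by luminescence.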
DT40 TDP1 CPT – growth inhibition of DT40 Tdp1-/-;hTDP1 cells with camptothecin (screen for TDP1 inhibitors); chicken DT40 Tdp1-/-;hTDP1 cells + 20 nM CPT, ATP luminescence, 48 h; Potency, µM (top dose mostly 46.2 µM), for the others: at the top dose activity change, negative = growth inhibition, actives largely listed as inhibitors; actives 12% (n = 420,000); also: potency is read from the fitted curve at half-maximal effect; nearly all actives have a fitted effect of over 55% in size
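Cell growth measured by CellTiter-Glo luminescence after a minimum 48 h, 37 C compound exposure with 20 nM CPT in Tdp1-knockout DT40 cells stably expressing hTDP1, seeded 400/well; qHTS titration format.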
TDP1 inh – TDP1 (human) enzyme inhibition. Potency, µM (titrated, usually from 130 µM), for inactives: top-dose activity change, negative = inhibition, usual class: inhibitors. actives 0.28% (n = 350,000). recombinant TDP1, AlphaScreen DNA substrate cleavage. Q9NUW8; also: potency is read from the fitted curve at half-maximal effect; nearly all actives have a fitted effect of over 40% in size
Target sequence (Q9NUW8 whole entry, looked up): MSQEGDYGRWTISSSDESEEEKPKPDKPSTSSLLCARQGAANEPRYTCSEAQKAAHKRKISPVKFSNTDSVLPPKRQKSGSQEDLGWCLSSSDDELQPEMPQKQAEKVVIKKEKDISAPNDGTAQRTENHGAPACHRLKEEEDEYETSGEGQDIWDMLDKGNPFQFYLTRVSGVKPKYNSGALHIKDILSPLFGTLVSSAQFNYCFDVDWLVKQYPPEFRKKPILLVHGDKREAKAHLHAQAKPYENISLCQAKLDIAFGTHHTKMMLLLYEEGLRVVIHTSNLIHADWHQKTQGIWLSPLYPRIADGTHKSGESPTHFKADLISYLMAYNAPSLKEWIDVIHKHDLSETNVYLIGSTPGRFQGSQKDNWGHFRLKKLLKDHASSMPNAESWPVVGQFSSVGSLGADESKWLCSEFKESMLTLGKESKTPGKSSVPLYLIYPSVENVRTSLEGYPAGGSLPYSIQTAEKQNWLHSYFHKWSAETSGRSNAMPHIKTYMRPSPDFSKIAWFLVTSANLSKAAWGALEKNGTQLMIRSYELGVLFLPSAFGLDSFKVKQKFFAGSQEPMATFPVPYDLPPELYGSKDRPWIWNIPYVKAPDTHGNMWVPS
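Enzyme-compound mixtures sat 15 min at room temperature, followed by a 5 min reaction with 15 nM final substrate and 10 min with AlphaScreen beads. Recombinant human Tdp1 was used at 1 nM final.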
IL1B secr inh – inhibitors of inflammasome signaling (IL-1 beta secretion). activity change, % at 57.5 µM. THP-1 LPS/ATP IL-1B secretion, AlphaLISA, 16 h; stronger effect = lower value. actives 4.7% (n = 360,000); in the data active = activity change below about -50%; inconclusive = mostly about -30% to -49%
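THP-1 cells pretreated 1 hr with compounds (up to 57.5 uM final), then stimulated with LPS (250 ng/mL final) plus ATP (1.25 mM final); secreted IL-1B measured by AlphaLISA after 16 hr, decreased signal indicating inhibition.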
Active calls of the source: *; [ ] = another dose, or the depositor's remark. Unless noted, calls follow the shape of the dose curve; as a rule, active = well fitted curve in the direction sought with a large enough effect; inconclusive = small, poorly fitted or top-dose-only effect, or another doubt; inactive = no such curve, though single readings can be large; an effect the other way counts as inactive or inconclusive. % is scaled to controls: 0 for no effect and ±100 for the full control effect.

`Cc1csc(C(=O)NN)c1N(C)C` gave Giardia kill -2.4, ELG1 DNA repair 28.6%, DT40 TDP1 no CPT -4.8%, DT40 TDP1 CPT -0.4%, TDP1 inh 3.9% and IL1B secr inh -15.3.
`COc1ccc(-c2[nH]c(-c3ccc(F)cc3)nc2SCC(=O)NC2CCCC2)cc1` gave Giardia kill 17.2, ELG1 DNA repair inconclusive, DT40 TDP1 no CPT inconclusive, DT40 TDP1 CPT inconclusive, TDP1 inh -1.3% and IL1B secr inh -14.2.
Screening COc1ccc(OCCN2CCC(C(=O)NC(c3ccc(Cl)cc3)c3cccnc3)CC2)cc1 (stereo not drawn) returned DT40 TDP1 no CPT inconclusive, DT40 TDP1 CPT inconclusive and IL1B secr inh -12.2.
Screening COc1cc(OC)c(NC(=O)C(Cc2ccccc2)NS(=O)(=O)c2cccc3nsnc23)cc1Cl (stereo not drawn) returned DT40 TDP1 no CPT inconclusive, DT40 TDP1 CPT inconclusive and TDP1 inh 4.7%.
Screening CCN(CC)CCCNc1ccc(-c2nnc(-c3ccc(OCC(C)C)cc3)o2)cn1 returned Giardia kill -1.0, ELG1 DNA repair 12.1%, DT40 TDP1 no CPT 2.91µM*, DT40 TDP1 CPT 2.91µM* and IL1B secr inh -51.0*.
Screening CCOC(=O)C1=C(CSc2nc3ccccc3s2)NC(=O)NC1c1cc(C)ccc1C (stereo not drawn) returned Giardia kill 1.6, ELG1 DNA repair inconclusive, DT40 TDP1 no CPT 23.1µM*, DT40 TDP1 CPT inconclusive, TDP1 inh -2.0% and IL1B secr inh inconclusive.
Screening COc1ccc(CCNC(=O)CCn2c(=O)c3ccccc3n(CC(=O)Nc3ccc(C)cc3C)c2=O)cc1OC returned DT40 TDP1 no CPT 4.9%, DT40 TDP1 CPT -8.2% and TDP1 inh 1.8%.
For Cc1ccc(CC(=O)N2CCN(c3cccc(C(F)(F)F)c3)CC2)cc1 the results were Giardia kill 9.7, ELG1 DNA repair -11.8%, DT40 TDP1 no CPT 18.4µM*, DT40 TDP1 CPT 23.1µM*, TDP1 inh 0.0% and IL1B secr inh -4.8.
Cc1ccccc1NC(=O)Cc1nc(COC(=O)CCNS(=O)(=O)c2ccccc2)cs1 was read as Giardia kill -3.8, ELG1 DNA repair -2.8%, DT40 TDP1 no CPT -23.4%, DT40 TDP1 CPT 2.2%, TDP1 inh 0.0% and IL1B secr inh 12.5.
Cc1ccc(Cl)cc1NC(=O)NCCN1CCCCC1 was read as Giardia kill 19.6, ELG1 DNA repair 2.8%, DT40 TDP1 no CPT -15.7%, DT40 TDP1 CPT 24.8% and IL1B secr inh -10.1.
For CCCCCOc1ccc(NC(=O)c2cc(SC)ccc2Cl)cc1 the results were Giardia kill -21.6, ELG1 DNA repair -19.1%, DT40 TDP1 no CPT 13µM*, DT40 TDP1 CPT 23.1µM*, TDP1 inh 0.0% and IL1B secr inh 14.9.
`Cc1nc(C)c(C(=O)N2CCCC(C(=O)c3ccc(Cl)cc3C)C2)s1` (stereo not drawn) gave Giardia kill -25.5, ELG1 DNA repair -7.0%, DT40 TDP1 no CPT inconclusive, DT40 TDP1 CPT 18.4µM*, TDP1 inh 4.7% and IL1B secr inh 17.4.
`C[C@H](CO)N1C[C@H](C)[C@@H](CN(C)Cc2ccncc2)Oc2c(NC(=O)C3CCCCC3)cccc2C1=O` gave Giardia kill -18.5, ELG1 DNA repair 11.0%, DT40 TDP1 no CPT inconclusive, DT40 TDP1 CPT inconclusive, TDP1 inh 3.4% and IL1B secr inh -2.7.
`O=C(O)c1ccc2c(c1)C(=O)N([C@@H](C(=O)O)C(c1ccccc1)c1ccccc1)C2=O` gave TDP1 inh 8.5%.
For CCOc1ccc2nc(Cl)c(CN(C(=O)c3cnccn3)C3CCCC3)cc2c1 the results were Giardia kill -17.0, ELG1 DNA repair 14.6µM*, DT40 TDP1 no CPT -28.6%, DT40 TDP1 CPT 7.6%, TDP1 inh 1.3% and IL1B secr inh 0.0.
For COc1cc(C(O)c2nc(-c3cncnc3)cs2)ccc1F (stereo not drawn) the results were DT40 TDP1 no CPT -18.1%, DT40 TDP1 CPT 12.8% and IL1B secr inh 9.0.
COc1ccc(CNC(=O)Cc2csc3nc(-c4ccc(F)cc4)cn23)cc1 was read as DT40 TDP1 no CPT inconclusive, DT40 TDP1 CPT 20.6µM* and TDP1 inh 4.1%.
For O=C(NCC(c1cccs1)N1CCOCC1)c1ccccc1NS(=O)(=O)c1ccc(Cl)c([N+](=O)[O-])c1 (stereo not drawn) the results were Giardia kill 2.1, ELG1 DNA repair inconclusive, DT40 TDP1 no CPT inconclusive, DT40 TDP1 CPT inconclusive, TDP1 inh 2.7% and IL1B secr inh -9.6.
CCOC(=O)c1c(CN2CCN(c3ccccc3)CC2)oc2cc(Br)c(O)cc12 was read as Giardia kill 5.6, ELG1 DNA repair -13.5%, DT40 TDP1 no CPT inconclusive, DT40 TDP1 CPT inconclusive and IL1B secr inh 13.2.
COC(=O)[C@@H]1C[C@H](NC(=O)c2ccccn2)CN1Cc1cccc2ccccc12 was read as DT40 TDP1 no CPT -21.7% and DT40 TDP1 CPT 6.8%[9.04 µM].
For Oc1ccc2ccccc2c1-c1sc(Nc2ccccc2)n[n+]1-c1ccc(F)cc1 the results were Giardia kill -12.8, ELG1 DNA repair 16.2%, DT40 TDP1 no CPT 16.4µM*, DT40 TDP1 CPT inconclusive and IL1B secr inh 7.5.
For Cc1cccc2sc(N(CCCN(C)C)C(=O)COc3ccc(Cl)cc3)nc12 the results were Giardia kill -2.0, ELG1 DNA repair 2.5%, DT40 TDP1 no CPT inconclusive, DT40 TDP1 CPT inconclusive, TDP1 inh 5.8% and IL1B secr inh -60.3*.
Cc1ccccc1Nc1nc(C#N)nc(NC2CCCC2)n1 was read as TDP1 inh -3.6%.
